Test results reported in ChEMBL document CHEMBL3988442, “University of Dundee, Small-Polar-MMV Screening Library” (2021).

Tests used:
[1] = target: T1, Aspartate--tRNA(Asp/Asn) ligase (Mycobacterium tuberculosis (strain ATCC 25618 / H37Rv)) (UniProt P9WFW3); assay: Assay for Asp RNA synthetase-1 from Mycobacterium tuberculosis; format: functional; set-up: scale not given: direction of the effect not stated beside the values; settings: 30 µM; further: in the data most compounds retested in dose-response had high values
T1 sequence (whole entry): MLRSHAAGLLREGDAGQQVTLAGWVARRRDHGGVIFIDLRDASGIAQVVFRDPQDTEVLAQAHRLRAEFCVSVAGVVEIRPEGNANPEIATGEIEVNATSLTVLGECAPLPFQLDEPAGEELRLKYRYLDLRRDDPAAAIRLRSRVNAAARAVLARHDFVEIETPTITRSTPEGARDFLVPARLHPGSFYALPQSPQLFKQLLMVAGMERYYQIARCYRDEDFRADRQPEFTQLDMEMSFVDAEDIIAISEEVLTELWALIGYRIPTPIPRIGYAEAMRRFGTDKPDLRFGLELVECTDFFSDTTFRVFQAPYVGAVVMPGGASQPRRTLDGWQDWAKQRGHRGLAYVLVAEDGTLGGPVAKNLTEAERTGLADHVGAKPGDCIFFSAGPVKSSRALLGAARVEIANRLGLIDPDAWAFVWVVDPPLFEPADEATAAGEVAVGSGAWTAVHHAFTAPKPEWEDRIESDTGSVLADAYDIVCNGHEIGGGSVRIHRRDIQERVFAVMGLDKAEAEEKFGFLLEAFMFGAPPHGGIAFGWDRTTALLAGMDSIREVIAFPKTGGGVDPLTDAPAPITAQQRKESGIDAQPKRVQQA

[2] = target: Shiga toxin 2 (Escherichia coli O157:H7) (UniProt P09385+P09386); assay: E. coli 0.157:H7 Shiga Toxin SOP - stx2 screening assay; format: functional; set-up: scale not given: direction of the effect not stated beside the values; settings: 30 µM

Compound | Percent Effect [1] [%] | Percent Effect [2] [%]
CCOCC1CN(C(=O)c2cscn2)Cc2nnn(CC3CC3)c21 (centres undefined) | -4.51 | -6.48
CNc1cc(N2CCCC2CNCc2ccc(Cl)o2)ncn1 (centres undefined) | -2.44 | 26.8
CCSc1cc(C(=O)NCCC(=O)Nc2ccccn2)ccn1 | -1.96 | -56.5
COCCn1ccnc1C1CCCN(C(=O)CSCC2CC2)C1 (centres undefined) | -2.09 | 12.8
O=C(c1cncc(Br)c1)N1CCC(O)(Cn2ccc3ccncc32)CC1 | 3.38 | -12.7
CCn1nc(C)c(CCNC(=O)C2CCCN(C(=O)N(C)C)C2)c1C (centres undefined) | -4.2 | 14.2
CNc1cncc(C2CCCN2Cc2ccccc2OCC(=O)O)n1 (centres undefined) | 4.48 | 3.64
O=C(c1ccc(NC2CC2)nc1)N1CCCC(n2cccn2)C1 (centres undefined) | -1.7 | 14.7
O=C(c1ccnnc1)N1C[C@@H]2CC[C@H](Oc3cccc(F)c3)[C@@H]2C1 | 3.77 | -5.52
CN(C)CCN(Cc1cccc(C(F)(F)F)c1)C(=O)c1cc[nH]n1 | 0.947 | -18.8
CN(C)c1ccc(C(=O)NCC2(c3ccccc3)CCOCC2)cc1 | 1.31 | -24.7
CN(Cc1cccc(F)c1)C(=O)CN1CCOC(Cn2cccn2)C1 (centres undefined) | -0.139 | 0.15
O=C(CS(=O)(=O)c1ccccc1Cl)NC1CCCCNC1=O (centres undefined) | -8.65 | 4.72
CC(C(=O)Nc1ccc(N2CCCC2)nc1)n1cncn1 (centres undefined) | 0.459 | 11.3
Cc1c(C(=O)NCC2CCCO2)nnn1-c1cccc2c1CCN(C)C2 (centres undefined) | 3.06 | -26.5
Cc1ccccc1CC(=O)N(C)C1CCN(c2ccccn2)CC1 | -1.19 | 6.11
Cc1nc(C)n(C2CCCN(C(=O)Cc3n[nH]c4ccccc34)C2)n1 (centres undefined) | 2.55 | -3.54
